Experimental data: the supplement of paper PMC10849652
The full data set covers some 8,800 targets. This sample favours those with a hit. About 0.5% of all pairs of compound and target were hits.

Tests used:
Assay in all cases: log2 fold change, soluble protein after heating vs DMSO (PISA); higher = thermal stabilisation; K562 lysate, 10 uM; active = over 0.2 and 3.5 SD of the protein, either way, in both replicates (recomputed)
[1] = compound: CCCS(=O)(=O)Nc1ccc(F)c(C(=O)c2c[nH]c3ncc(Cl)cc23)c1F
Summary of the method: (§1)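 To prepare the extract, K562 pellets were dounce-homogenised in PBS pH 7.4 with 1 mM MgCl2, giving crude material at 1 mg/mL protein. This was treated with 10 μM compound for 30 min, then heated in aliquots for 3 min over 48°C-58°C before pooling and addition of NP-40 to 0.5% at 4°C. Centrifugation at 21,000xg for 90 min left soluble protein in the supernatant, which TMTpro 16plex LC-MS/MS quantified with equalised channel sums. Results are log-two fold changes in thermal stability compared with solvent controls, from duplicates.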

[2] = compound: CC[C@@H]1C(=O)N(C)c2cnc(Nc3ccc(C(=O)NC4CCN(C)CC4)cc3OC)nc2N1C1CCCC1
Summary of the method: as §1

[3] = compound: CC[C@@H]1C(=O)N(C)c2cnc(Nc3ccc(C(=O)N[C@H]4CC[C@H](N5CCN(CC6CC6)CC5)CC4)cc3OC)nc2N1C(C)C [volasertib]
Summary of the method: as §1

[4] = compound: CCn1c(C(=O)N(C2CC2)C2CC2)cc2c3c(ncn3C)c(Nc3cc(C)n(C)n3)nc21
Summary of the method: as §1

[5] = compound: CCn1cc(-c2ccnc3[nH]c(-c4cccc(CN(C)C)c4)cc23)c(-c2ccc(NC(=O)N(C)C)cc2)n1
Summary of the method: as §1

[6] = compound: CN1CCC(CNc2ccc3ncc(-c4cccc(OC(F)(F)F)c4)n3n2)CC1
Summary of the method: as §1

[7] = compound: CN1CCN(CCOc2cc(OC3CCOCC3)c3c(Nc4c(Cl)ccc5c4OCO5)ncnc3c2)CC1 [saracatinib]
Summary of the method: as §1

[8] = compound: CN1CC[C@H](c2c(O)cc(O)c3c(=O)cc(-c4ccccc4Cl)oc23)[C@H](O)C1 [alvocidib]
Summary of the method: as §1

[9] = compound: CN1CCc2c(c3ccccc3n2Cc2ccc(C(=O)NO)cc2)C1 [Tubastatin A]
Summary of the method: as §1

[10] = compound: CNC(=O)C1=CC=CC=C1NC2=NC(=NC=C2Cl)NC3=C(C=C(C=C3)N4CCOCC4)OC
Summary of the method: as §1

[11] = compound: CNc1nc(-c2ccc3c(N)n[nH]c3c2)cc(N2C[C@@H](C(=O)NC3CCCCC3)CC[C@H]2C)n1
Summary of the method: as §1

[12] = compound: COC(=O)N[C@@H](C)CNc1nccc(-c2cn(C(C)C)nc2-c2cc(Cl)cc(NS(C)(=O)=O)c2F)n1 [encorafenib]
Summary of the method: as §1

[13] = compound: COC(=O)[C@H](CCSC)NC(=O)C1=C(C=C(C=C1)NC[C@H](CS)N)C2=CC=CC=C2
Summary of the method: as §1

[14] = compound: COc1cc(Nc2ncc3c(n2)-c2ccc(Cl)cc2C(c2c(F)cccc2OC)=NC3)ccc1C(=O)O [alisertib]
Summary of the method: as §1

[15] = compound: COc1cc2nc(-c3cc(F)ccc3O)nc(N[C@@H]3CNC[C@H]3C(C)(C)O)c2cc1OC
Summary of the method: as §1

[16] = compound: COc1cc2ncnc(Nc3ccc(F)c(Cl)c3)c2cc1OCCCN1CCOCC1 [gefitinib]
Summary of the method: as §1

[17] = compound: CCCS(=O)(=O)Nc1ccc(F)c(C(=O)c2c[nH]c3ncc(-c4ccc(Cl)cc4)cc23)c1F [vemurafenib]
Summary of the method: as §1

[18] = compound: CN1CCN(c2nc(C3=C(c4c[nH]c5ccccc45)C(=O)NC3=O)c3ccccc3n2)CC1 [sotrastaurin]
Summary of the method: as §1

[19] = compound: CNC(=O)c1ccc(Nc2ncc(C(F)(F)F)c(NCc3nccnc3N(C)S(C)(=O)=O)n2)cc1 [defactinib]
Summary of the method: as §1

[20] = compound: CCN(CCCOc1ccc2c(Nc3cc(CC(=O)Nc4cccc(F)c4)[nH]n3)ncnc2c1)CCOP(=O)(O)O [barasertib]
Summary of the method: as §1

Measured: log2 fold change

U2AF1L5 (UniProt P0DN76)
inactive: [1] -0.013 | [2] 0.027 | [3] -0.036 | [4] 0.015 | [6] 0.389 | [7] -0.007 | [8] -0.58 | [9] -0.193 | [10] -0.044 | [11] -0.023 | [12] -0.101 | [13] 0.096 | [14] -0.045 | [15] -0.013 | [16] -0.061
active: [5] -1.21

TFPI isoform 2 (UniProt P10646)
Sequence of UniProt P10646 (P10646 whole entry, looked up): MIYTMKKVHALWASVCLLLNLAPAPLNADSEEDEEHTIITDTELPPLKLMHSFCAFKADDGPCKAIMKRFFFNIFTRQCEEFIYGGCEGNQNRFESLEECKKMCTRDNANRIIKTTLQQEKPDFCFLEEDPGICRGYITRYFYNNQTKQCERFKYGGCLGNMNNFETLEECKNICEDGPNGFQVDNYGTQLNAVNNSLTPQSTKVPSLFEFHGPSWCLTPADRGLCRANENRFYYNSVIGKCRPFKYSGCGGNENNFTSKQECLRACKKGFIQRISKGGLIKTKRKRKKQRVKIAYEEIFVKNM
inactive: [17] 0 | [18] -0.011 | [19] -0.109

TFPT (UniProt P0C1Z6)
Sequence of UniProt P0C1Z6 (P0C1Z6 whole entry, looked up): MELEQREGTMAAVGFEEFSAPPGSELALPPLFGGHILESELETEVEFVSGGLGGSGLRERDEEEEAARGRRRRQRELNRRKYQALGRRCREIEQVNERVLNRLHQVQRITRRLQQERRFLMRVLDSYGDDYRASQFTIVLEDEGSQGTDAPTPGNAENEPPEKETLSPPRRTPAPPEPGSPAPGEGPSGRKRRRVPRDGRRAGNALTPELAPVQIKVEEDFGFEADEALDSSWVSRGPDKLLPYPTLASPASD
active: [11] 0.381
inactive: [1] -0.019 | [20] 0.148 | [3] 0.015 | [7] 0.005 | [10] -0.041 | [15] 0.027

TMPO isoform 2 (UniProt P42167)
Sequence of UniProt P42167 (P42167 whole entry, looked up): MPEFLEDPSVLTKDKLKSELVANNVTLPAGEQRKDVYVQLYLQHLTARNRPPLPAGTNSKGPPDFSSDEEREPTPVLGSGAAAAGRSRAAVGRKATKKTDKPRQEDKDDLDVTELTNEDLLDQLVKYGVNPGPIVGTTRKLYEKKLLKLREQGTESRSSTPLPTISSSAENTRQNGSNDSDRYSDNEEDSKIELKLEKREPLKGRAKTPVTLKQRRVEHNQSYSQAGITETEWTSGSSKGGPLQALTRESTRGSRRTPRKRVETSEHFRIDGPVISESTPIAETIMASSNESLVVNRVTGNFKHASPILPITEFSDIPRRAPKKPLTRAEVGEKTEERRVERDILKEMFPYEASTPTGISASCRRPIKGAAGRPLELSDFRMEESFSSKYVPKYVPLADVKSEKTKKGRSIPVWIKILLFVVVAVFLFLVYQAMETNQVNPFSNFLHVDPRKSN
inactive: [17] 0.08 | [20] 0.185 | [2] 0.075 | [7] 0.044 | [19] 0.058 | [11] 0.186 | [12] -0.113 | [13] -0.14

TJP1 (UniProt H0Y3R8)
inactive: [5] 0.048 | [6] -0.16 | [8] 0.079

TCF3 isoform 2 (UniProt P15923)
inactive: [4] 0.065 | [18] 0.043 | [9] 0.055 | [10] 0.214

TM2D3 (UniProt Q9BRN9)
inactive: [20] -0.105 | [2] -0.079 | [4] 0.199 | [6] 0.444 | [8] -0.291 | [9] -0.125 | [10] 0.008 | [12] -0.116 | [13] -0.116
active: [5] -0.934

TLE3 (UniProt H0YL70)
inactive: [7] 0.152 | [11] 0.153

TASP1 (UniProt Q9H6P5)
inactive: [1] 0.028 | [20] 0.13 | [2] -0.082 | [3] -0.02 | [4] -0.047 | [7] -0.082 | [18] 0.02 | [9] 0.087 | [10] -0.119 | [11] 0.112 | [12] -0.035 | [13] 0.103 | [14] -0.151 | [15] -0.048 | [16] -0.046

UBAP2L isoform 1 (UniProt Q14157)
inactive: [20] 0.001 | [4] 0.207 | [18] -0.105 | [9] -0.006 | [14] 0.032 | [16] -0.088

TCF3 (UniProt X6REB3)
inactive: [17] 0.075 | [5] 0 | [6] 0.128 | [8] -0.168 | [19] -0.149

TEDC1 (UniProt Q86SX3)
inactive: [1] 0.103 | [2] 0.106 | [3] -0.041 | [4] 0.019 | [7] -0.02 | [18] -0.037 | [9] -0.254 | [10] 0.038 | [11] 0.051 | [12] 0.094 | [13] 0.047 | [14] -0.019 | [15] -0.008 | [16] 0.047

UBAP2, A0A0D9SFI5
inactive: [18] 0.007

TTLL12 (UniProt V9GY16)
inactive: [17] 0.261 | [20] 0.102 | [2] 0.227 | [4] -0.465 | [5] -0.393 | [6] 0.133 | [18] -0.175 | [8] 0.003 | [9] 0.177 | [10] 0.077 | [19] -0.095 | [12] -0.174 | [13] 0.146

TCF20 (UniProt Q9UGU0)
active: [11] 0.615
inactive: [1] -0.106 | [20] 0.084 | [3] 0.006 | [5] -0.02 | [6] -0.031 | [7] 0.038 | [18] 0.086 | [8] -0.017 | [10] 0.01 | [15] 0.167

TNIK isoform 5 (UniProt Q9UKE5)
inactive: [1] -0.118 | [20] 0.021 | [3] -0.087 | [4] -0.059 | [5] -0.051 | [6] -0.065 | [7] 0.022 | [18] 0.034 | [8] 0.012 | [9] -0.015 | [11] -0.04 | [15] 0.214

TMEM132A isoform 2 (UniProt Q24JP5)
Sequence of UniProt Q24JP5 (Q24JP5 whole entry, looked up): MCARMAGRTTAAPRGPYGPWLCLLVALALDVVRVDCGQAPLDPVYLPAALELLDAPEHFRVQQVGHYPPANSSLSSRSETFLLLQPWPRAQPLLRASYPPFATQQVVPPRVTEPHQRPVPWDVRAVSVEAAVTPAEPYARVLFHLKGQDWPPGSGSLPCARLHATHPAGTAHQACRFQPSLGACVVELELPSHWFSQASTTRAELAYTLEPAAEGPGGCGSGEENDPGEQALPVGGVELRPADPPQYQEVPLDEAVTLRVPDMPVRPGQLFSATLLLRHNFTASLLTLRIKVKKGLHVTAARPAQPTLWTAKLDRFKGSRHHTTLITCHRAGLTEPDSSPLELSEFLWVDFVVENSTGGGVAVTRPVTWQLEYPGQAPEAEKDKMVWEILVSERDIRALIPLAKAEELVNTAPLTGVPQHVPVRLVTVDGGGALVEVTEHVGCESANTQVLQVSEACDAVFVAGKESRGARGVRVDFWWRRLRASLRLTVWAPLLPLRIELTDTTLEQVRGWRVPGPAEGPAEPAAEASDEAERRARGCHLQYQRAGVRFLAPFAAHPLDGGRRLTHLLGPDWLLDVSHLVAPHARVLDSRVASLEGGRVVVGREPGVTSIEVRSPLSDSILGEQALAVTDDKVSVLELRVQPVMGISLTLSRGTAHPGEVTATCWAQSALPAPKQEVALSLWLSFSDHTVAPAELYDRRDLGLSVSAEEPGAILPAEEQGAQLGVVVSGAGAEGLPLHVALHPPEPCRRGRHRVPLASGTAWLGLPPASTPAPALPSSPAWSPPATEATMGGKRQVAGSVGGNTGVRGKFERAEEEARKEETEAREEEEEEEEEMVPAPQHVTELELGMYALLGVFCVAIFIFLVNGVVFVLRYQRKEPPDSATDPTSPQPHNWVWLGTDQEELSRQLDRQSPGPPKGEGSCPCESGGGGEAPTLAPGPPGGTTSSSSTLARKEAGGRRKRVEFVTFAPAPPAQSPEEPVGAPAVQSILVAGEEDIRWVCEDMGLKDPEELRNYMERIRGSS
active: [15] 1.16
inactive: [1] 0.239 | [2] -0.078 | [3] -0.144 | [4] 0.028 | [5] 0.055 | [6] 0.3 | [18] 0.044 | [8] -0.381 | [9] 0.136 | [10] -0.097 | [12] -0.064 | [13] -0.042

TENM4 (UniProt Q6N022)
inactive: [1] -0.205 | [20] 0.104 | [3] -0.069 | [6] -0.257 | [18] 0 | [8] 0.03 | [15] 0.024
active: [5] 0.534

TJP1 (UniProt G3V1L9)
inactive: [17] 0.076 | [20] -0.034 | [4] -0.021 | [5] 0.04 | [6] -0.004 | [7] 0.096 | [18] -0.046 | [8] -0.09 | [9] -0.042 | [10] 0.124 | [19] 0.241 | [11] 0.119 | [14] -0.079 | [16] -0.215

UCP2 (UniProt P55851)
Sequence of UniProt P55851 (P55851 whole entry, looked up): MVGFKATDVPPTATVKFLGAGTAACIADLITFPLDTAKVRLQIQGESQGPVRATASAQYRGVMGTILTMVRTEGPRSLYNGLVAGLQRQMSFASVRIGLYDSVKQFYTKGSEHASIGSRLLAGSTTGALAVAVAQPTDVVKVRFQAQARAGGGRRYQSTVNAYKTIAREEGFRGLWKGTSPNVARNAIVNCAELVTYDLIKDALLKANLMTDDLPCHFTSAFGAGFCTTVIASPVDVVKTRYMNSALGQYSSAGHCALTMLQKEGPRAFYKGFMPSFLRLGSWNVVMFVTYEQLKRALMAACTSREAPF
inactive: [17] 0.09 | [4] -0.024 | [18] -0.001 | [9] 0.182 | [19] 0.096 | [14] 0.033 | [16] 0.045

TMEM154 (UniProt Q6P9G4)
Sequence of UniProt Q6P9G4 (Q6P9G4 whole entry, looked up): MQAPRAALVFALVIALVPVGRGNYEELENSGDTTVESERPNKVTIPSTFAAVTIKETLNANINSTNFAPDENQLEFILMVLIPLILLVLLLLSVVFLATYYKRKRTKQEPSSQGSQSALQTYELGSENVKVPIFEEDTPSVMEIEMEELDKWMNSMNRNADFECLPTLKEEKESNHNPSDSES
inactive: [2] 0.022 | [4] -0.08 | [7] -0.036 | [18] 0.116 | [9] 0.063 | [11] -0.099 | [12] -0.015 | [13] 0.023

TUBA4A (UniProt C9JQ00)
inactive: [20] 0.267 | [5] 0 | [6] -0.045 | [8] 0.074

TCF4 (UniProt P15884)
inactive: [1] -0.015 | [2] -0.017 | [3] 0.126 | [4] 0.008 | [5] -0.011 | [6] 0.03 | [7] 0.021 | [18] -0.017 | [8] 0.005 | [9] -0.282 | [11] -0.009 | [12] 0.17 | [13] -0.099 | [14] 0.078 | [15] 0.212 | [16] 0.06

UBAP2 (UniProt Q5JV08)
inactive: [14] -0.165 | [16] -0.139

TRPM4 (UniProt Q8TD43)
Sequence of UniProt Q8TD43 (Q8TD43 whole entry, looked up): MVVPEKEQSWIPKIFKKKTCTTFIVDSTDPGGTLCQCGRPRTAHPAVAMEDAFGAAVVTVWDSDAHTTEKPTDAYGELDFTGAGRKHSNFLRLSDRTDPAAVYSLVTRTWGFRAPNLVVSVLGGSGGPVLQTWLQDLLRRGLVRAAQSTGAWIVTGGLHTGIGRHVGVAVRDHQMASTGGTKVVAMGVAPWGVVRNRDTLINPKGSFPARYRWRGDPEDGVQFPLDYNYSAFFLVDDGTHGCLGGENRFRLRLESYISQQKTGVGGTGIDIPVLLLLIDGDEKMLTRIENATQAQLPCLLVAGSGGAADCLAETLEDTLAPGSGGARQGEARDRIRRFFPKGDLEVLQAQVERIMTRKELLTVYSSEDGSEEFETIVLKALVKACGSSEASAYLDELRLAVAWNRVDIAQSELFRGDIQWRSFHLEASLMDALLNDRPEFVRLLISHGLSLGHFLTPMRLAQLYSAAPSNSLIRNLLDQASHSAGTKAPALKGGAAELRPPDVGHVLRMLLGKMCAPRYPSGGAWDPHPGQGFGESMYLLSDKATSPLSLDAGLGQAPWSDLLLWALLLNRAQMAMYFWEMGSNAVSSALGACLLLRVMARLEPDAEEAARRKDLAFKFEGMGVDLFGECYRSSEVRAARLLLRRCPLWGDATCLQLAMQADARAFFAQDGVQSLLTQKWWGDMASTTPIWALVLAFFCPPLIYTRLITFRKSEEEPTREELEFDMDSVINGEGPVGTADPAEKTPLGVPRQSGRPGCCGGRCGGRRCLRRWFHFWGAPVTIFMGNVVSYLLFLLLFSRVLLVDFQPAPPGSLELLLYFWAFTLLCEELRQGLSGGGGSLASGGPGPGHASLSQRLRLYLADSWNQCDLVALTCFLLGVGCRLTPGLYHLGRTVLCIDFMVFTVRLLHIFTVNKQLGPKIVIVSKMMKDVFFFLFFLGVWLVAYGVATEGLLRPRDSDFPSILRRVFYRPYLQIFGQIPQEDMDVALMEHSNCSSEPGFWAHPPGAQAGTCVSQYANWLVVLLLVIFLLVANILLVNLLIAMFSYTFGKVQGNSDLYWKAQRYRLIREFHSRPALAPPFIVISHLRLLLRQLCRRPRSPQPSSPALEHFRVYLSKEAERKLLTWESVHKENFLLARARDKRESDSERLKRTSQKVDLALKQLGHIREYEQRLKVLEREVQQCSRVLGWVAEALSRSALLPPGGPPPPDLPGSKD
inactive: [20] 0.456 | [4] 0.066 | [5] -0.598 | [6] 0.156 | [7] 0.044 | [18] 0.11 | [8] -0.401 | [9] 0.053 | [10] -0.163 | [11] 0.14

TGFBR1 isoform 2 (UniProt P36897)
Sequence of UniProt P36897 (P36897 whole entry, looked up): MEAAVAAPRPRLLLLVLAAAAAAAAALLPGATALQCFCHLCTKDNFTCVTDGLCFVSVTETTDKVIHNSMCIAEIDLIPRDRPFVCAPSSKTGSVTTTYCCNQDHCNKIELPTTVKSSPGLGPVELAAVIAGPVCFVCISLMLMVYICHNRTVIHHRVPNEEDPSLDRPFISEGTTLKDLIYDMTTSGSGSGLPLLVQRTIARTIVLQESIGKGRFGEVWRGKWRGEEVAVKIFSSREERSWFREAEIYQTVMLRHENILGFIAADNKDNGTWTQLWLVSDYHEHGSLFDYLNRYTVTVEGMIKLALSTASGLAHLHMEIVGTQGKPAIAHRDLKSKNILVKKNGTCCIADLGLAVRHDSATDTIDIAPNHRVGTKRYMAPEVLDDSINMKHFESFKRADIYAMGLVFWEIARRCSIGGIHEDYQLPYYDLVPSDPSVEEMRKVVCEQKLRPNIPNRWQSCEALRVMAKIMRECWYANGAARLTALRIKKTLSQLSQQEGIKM
inactive: [2] -0.005 | [10] 0.156 | [11] -0.004 | [12] -0.017 | [13] 0.077
active: [7] 1.04

TNFAIP3 (UniProt P21580)
inactive: [1] 0.004 | [20] -0.015 | [2] -0.412 | [3] -0.063 | [4] 0.051 | [5] -0.009 | [6] 0.017 | [7] 0.029 | [18] -0.006 | [8] 0.005 | [9] -0.076 | [10] 0.022 | [11] -0.009 | [13] 0.228 | [14] 0.002 | [15] 0.031 | [16] -0.028
active: [12] 0.276

TLK2 isoform 3 (UniProt Q86UE8)
inactive: [5] 0.104 | [6] -0.036 | [8] 0.007

TUBB4A (UniProt P04350)
Sequence of UniProt P04350 (P04350 whole entry, looked up): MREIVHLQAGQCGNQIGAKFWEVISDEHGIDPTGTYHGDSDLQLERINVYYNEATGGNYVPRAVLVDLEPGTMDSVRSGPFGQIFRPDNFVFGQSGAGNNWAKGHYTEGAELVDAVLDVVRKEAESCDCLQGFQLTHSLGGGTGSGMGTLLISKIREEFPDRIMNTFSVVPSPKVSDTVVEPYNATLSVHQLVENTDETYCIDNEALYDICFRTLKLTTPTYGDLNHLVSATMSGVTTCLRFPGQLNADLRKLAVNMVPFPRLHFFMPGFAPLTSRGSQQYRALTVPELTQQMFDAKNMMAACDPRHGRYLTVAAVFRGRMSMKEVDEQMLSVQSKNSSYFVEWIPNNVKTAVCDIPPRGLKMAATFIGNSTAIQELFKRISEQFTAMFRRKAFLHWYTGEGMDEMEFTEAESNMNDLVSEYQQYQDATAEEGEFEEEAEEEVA
inactive: [1] 0.036 | [20] -0.006 | [2] 0.045 | [3] 0.104 | [4] 0.02 | [5] -0.09 | [6] 0 | [7] -0.033 | [18] -0.007 | [8] -0.006 | [9] -0.113 | [10] -0.029 | [11] 0.051 | [12] -0.027 | [13] 0.112 | [14] 0.021 | [15] -0.002 | [16] 0.101

TMSB4X (UniProt P62328)
Sequence of UniProt P62328 (P62328 whole entry, looked up): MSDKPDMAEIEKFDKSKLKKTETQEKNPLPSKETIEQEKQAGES
inactive: [1] -0.068 | [20] 0.056 | [2] 0.084 | [3] 0.104 | [4] -0.187 | [5] -0.191 | [6] 0.371 | [18] 0.205 | [8] 0.401 | [9] 0.102 | [10] -0.045 | [12] 0.043 | [13] -0.055 | [14] -0.143 | [15] 0.063 | [16] -0.001
